From ChEMBL document CHEMBL3988442, “University of Dundee, Small-Polar-MMV Screening Library” (2021)

Assays:
[1] = biological target: T1, Aspartate--tRNA(Asp/Asn) ligase (Mycobacterium tuberculosis (strain ATCC 25618 / H37Rv)) (UniProt P9WFW3); assay: Assay for Asp RNA synthetase-1 from Mycobacterium tuberculosis; assay type: functional; design: scale not given: direction of the effect not stated beside the values; conditions: 30 µM; also: in the data most compounds retested in dose-response had high values
T1 sequence (whole entry): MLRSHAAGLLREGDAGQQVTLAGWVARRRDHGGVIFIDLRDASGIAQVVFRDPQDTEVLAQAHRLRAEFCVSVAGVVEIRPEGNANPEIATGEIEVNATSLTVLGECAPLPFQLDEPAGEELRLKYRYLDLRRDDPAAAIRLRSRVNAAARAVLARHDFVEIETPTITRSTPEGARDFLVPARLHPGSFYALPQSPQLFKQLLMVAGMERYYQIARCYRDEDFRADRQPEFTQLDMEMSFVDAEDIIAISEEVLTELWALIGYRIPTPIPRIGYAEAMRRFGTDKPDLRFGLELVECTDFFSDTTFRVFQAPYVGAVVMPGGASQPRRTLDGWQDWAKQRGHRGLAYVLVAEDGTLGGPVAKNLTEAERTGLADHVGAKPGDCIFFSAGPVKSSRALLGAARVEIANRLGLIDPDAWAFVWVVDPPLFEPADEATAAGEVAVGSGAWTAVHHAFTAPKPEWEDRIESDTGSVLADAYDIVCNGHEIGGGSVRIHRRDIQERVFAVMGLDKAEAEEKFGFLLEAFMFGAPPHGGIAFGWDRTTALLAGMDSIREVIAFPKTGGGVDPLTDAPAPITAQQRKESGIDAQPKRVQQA

[2] = biological target: Shiga toxin 2 (Escherichia coli O157:H7) (UniProt P09385+P09386); assay: E. coli 0.157:H7 Shiga Toxin SOP - stx2 screening assay; assay type: functional; design: scale not given: direction of the effect not stated beside the values; conditions: 30 µM

Row | SMILES | Percent Effect [1] | Percent Effect [2]
1 | COc1ccc(C(N)c2cccc(S(C)(=O)=O)c2)cc1 (stereo unspecified) | -2.54% | -7.65%
2 | CCN(Cc1ccc2c(c1)OCO2)C(=O)c1ccc(C)[nH]c1=O | 0.522% | -16%
3 | CS(=O)(=O)NC[C@]12COC[C@H]1CN(C(=O)C1CCCCC1)C2 | 7.93% | -3.53%
4 | COCc1nc(C(=O)NS(=O)(=O)c2cc(F)ccc2F)cs1 | -0.5% | -51.5%
5 | O=C(O)c1cc(NS(=O)(=O)c2cccc(Cl)c2F)ccc1Cl | 0.425% | 20.1%
6 | O=C(O)C1CCCCN1C(=O)c1cccc(C(F)(F)F)c1 (stereo unspecified) | -1.94% | 33.5%
7 | Cc1cnn(CC2CCCCN2C(=O)c2ccc3nnc(C)n3c2)c1 (stereo unspecified) | 10.3% | 21.9%
8 | CCc1nc(C2CCCN2CC(=O)Nc2nncs2)no1 (stereo unspecified) | -0.364% | 2.9%
9 | COCCn1ccc(=O)c(OCC(=O)Nc2cccc(C(C)=O)c2)c1C | -4.27% | -43.8%
10 | COCCO[C@H]1CCN(C(=O)c2cc(C)on2)[C@H]1Cc1ccccc1 | -1.39% | -1.24%
11 | COC(=O)CCNC(=O)c1ccoc1CN1c2ccccc2CC1C (stereo unspecified) | 0.0912% | -1.74%
12 | Cc1nc(C2CCCN(C(=O)CCCn3ccnc3C)C2)no1 (stereo unspecified) | -1% | 14.1%
13 | CC(C)c1nccn1C1CCCN(C(=O)c2cnc[nH]2)C1 (stereo unspecified) | -0.983% | -3.33%
14 | O=C(c1cscn1)N1CCC2(CCN(Cc3cccs3)CC2)C1 | -4.17% | -7.4%
15 | CCc1nc(CN(C(C)=O)C2CCN(CCc3cnn(C)c3)C2)no1 (stereo unspecified) | -5.05% | -15.6%
16 | Cc1nn2cccnc2c1C(=O)N1CCCC(n2ccnc2)C1 (stereo unspecified) | 6.28% | -29.8%
17 | COc1cccc(S(=O)(=O)NC2CNC(=O)C2)c1 (stereo unspecified) | -3.48% | 3.09%
18 | Cc1ccc2c(n1)N(CCn1cccn1)CCN(C(=O)CC1CC1)C2 | -3.03% | 2.2%
19 | Cc1nc2cc(C3CCN(Cc4cccc(F)c4F)C3)nn2c(O)c1C (stereo unspecified) | 2.37% | -139%

Row | SMILES | Percent Effect [1] | Percent Effect [2]
20 | CCn1nccc1CNC(=O)C1CCCC1 | 11.4% | -65.5%
21 | COc1ccc(CC(=O)N2CCCN(c3ccc(C#N)cc3)CC2)cc1 | 5.93% | -7.8%
22 | CCCN(CCO)C(=O)C1CCC(=O)N(CCc2ccc(Cl)cc2)C1 (stereo unspecified) | -4.04% | 18%
23 | O=C(NCC1CC1)Nc1cnc2cc(Cl)ccc2c1O | -0.223% | -0.695%
24 | CC(C)c1nc(CN2CCCCC2)cs1 | -3.66% | 7.17%
25 | COC(=O)c1sccc1S(=O)(=O)N1CCC(Oc2cccnn2)CC1 | -2.42% | -7.45%
26 | CCc1nc(C2CCCN2C(=O)CCn2cncn2)no1 (stereo unspecified) | 3.36% | 5.08%
27 | CCOCC1CN(C(=O)c2ccncc2)Cc2nn(C)cc21 (stereo unspecified) | 4.25% | -22.5%
28 | CC(C)c1nc(CN2CCCN(Cc3nnc(C4CC4)o3)CC2)no1 | -3.22% | -24.4%
29 | c1cnnc(N2CCCC(NCc3cn4ccccc4n3)C2)c1 (stereo unspecified) | 2.13% | -114%
30 | CCN(CC)C(=O)c1cc(C2CCCN2C)ccn1 (stereo unspecified) | 4.39% | 1.51%
31 | Cn1cc(CN2CC[C@H]3O[C@H](C(=O)NCc4ccco4)CC[C@H]32)cn1 | 5.47% | -27.7%
32 | CN1CCN(C(=O)[C@H]2C[C@@H]3CCN(c4ncc(F)cn4)C[C@@H]3O2)CC1 | -1.43% | -18.9%
33 | CCn1cnnc1C1CCN(C(=O)c2cnc(C3CC3)s2)CC1 | -8.99% | -7.13%
34 | Cn1ccc(CN2CCCC2c2ccc3c(c2)OCCCO3)cc1=O (stereo unspecified) | -1.54% | -60%
35 | CC(C)c1n[nH]c(C2CN(C(=O)CCCn3cccn3)CCO2)n1 (stereo unspecified) | -2.62% | -10.6%
36 | O=C(c1ccc(C2CCCO2)s1)N1CCS(=O)(=O)CC1 (stereo unspecified) | 3.74% | -6.97%
37 | CCc1nnc2n1CCN(Cc1csc(-c3ccsc3)n1)C2 | 1.89% | -7.29%
38 | CC(C)N1CCC(Cc2cnc(-c3cccc(C(=O)O)c3)cn2)C1 (stereo unspecified) | -5.2% | 16%
